Laboratory results taken from article PMC6212790, “How bacterial xenogeneic silencer rok distinguishes foreign from self DNA in its resident genome”.
Whole data set: some 33,000 sequences, median “e-score” near -0.037, cut for the highest 2% near 0.34. The sample holds the highest values, similar sequences and a random draw of the others, so the mix is not that of the screen.

Each sequence was assayed against T1, GST-Rok (full length) (Bacillus subtilis subsp. subtilis str. …, UniProt O34857 1-191) (assay: protein binding microarray; Rok is a gene silencer of Bacillus subtilis; high values mean tight binding). Details: protein: recombinant; tags: GST (pTH5325, pDEST15-Magic modified); dsDNA, one strand shown.
T1 sequence: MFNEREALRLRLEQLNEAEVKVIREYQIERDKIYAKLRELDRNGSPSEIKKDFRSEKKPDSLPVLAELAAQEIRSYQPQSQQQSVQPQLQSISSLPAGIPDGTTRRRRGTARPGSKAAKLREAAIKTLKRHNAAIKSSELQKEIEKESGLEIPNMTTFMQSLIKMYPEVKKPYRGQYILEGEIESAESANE
Method in brief: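 Each has a 25-mer constant primer and a 35-mer variable part from a de Bruijn sequence of order 10, covering every non-palindromic 8-mer at least 32 times (palindromic 16). Preference for each 8-mer is given as a rank-based, unitless enrichment score (E-score). Its range runs from 0.5 (most favored) to −0.5 (most disfavored).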

Row | Sequence | binding signal
1 | AACTATCG | 0.316 E-score
2 | AGTATCTG | 0.189 E-score
3 | GGCTAGTA | 0.0598 E-score
4 | ATGATATA | 0.389 E-score
5 | AATTTTCG | 0.139 E-score
6 | ATATTTGC | 0.285 E-score
7 | AGTACAAG | 0.217 E-score
8 | AATCTAGT | 0.377 E-score
9 | GAACAACA | -0.0557 E-score
10 | CATAGCCG | -0.0675 E-score
11 | CTAATGTA | 0.184 E-score
12 | ACTGTCAC | 0.011 E-score
13 | AATTCGTA | 0.263 E-score
14 | AAATAGCC | 0.046 E-score
15 | AGTAGCGA | 0.181 E-score
16 | CTATATCA | 0.231 E-score
17 | CATGCGGC | -0.125 E-score
18 | AACATTAC | 0.214 E-score
19 | CTGTAGTA | 0.243 E-score
20 | AGTAGTGC | 0.0725 E-score
21 | AGCTGCTC | -0.187 E-score
22 | ATGTAAAC | 0.0692 E-score

Row | Sequence | binding signal
23 | CACAGTGA | 0.137 E-score
24 | TCGTTCAA | 0.0056 E-score
25 | ATAGATTG | 0.316 E-score
26 | ATGAGGGC | -0.183 E-score
27 | AGAAATTC | 0.228 E-score
28 | ATTGAAGA | 0.204 E-score
29 | AGCTACTG | 0.294 E-score
30 | CGGCGGCA | -0.198 E-score
31 | GACTATCA | -0.0777 E-score
32 | GATGGGAA | -0.056 E-score
33 | CTTATTTA | 0.148 E-score
34 | ATCCTATG | 0.106 E-score
35 | CACATATG | 0.266 E-score
36 | AATCGATA | 0.281 E-score
37 | ACACTATA | 0.245 E-score
38 | ACTTGTCT | -0.00713 E-score
39 | ACTAGTCA | 0.352 E-score
40 | TGCTTGAA | -0.0266 E-score
41 | ATTGGTAG | 0.371 E-score
42 | GAGACTGA | 0.0243 E-score
43 | ACTACTGG | 0.224 E-score
44 | ATCTACTA | 0.446 E-score

Row | Sequence | binding signal
45 | GGTTTCTA | 0.334 E-score
46 | GGCTATCA | -0.0678 E-score
47 | AGAGACAC | 0.0712 E-score
48 | ATAAATTC | 0.221 E-score
49 | ATGCGAGA | 0.00939 E-score
50 | GGTAATCA | 0.0323 E-score
51 | AGAAACTC | 0.158 E-score
52 | AATAAATA | 0.345 E-score
53 | ACTACTAG | 0.346 E-score
54 | GATAGACA | -0.0476 E-score
55 | TCCGGTAA | 0.0305 E-score
56 | GACTTCTA | 0.0634 E-score
57 | GCAACTGA | -0.0401 E-score
58 | ATACTAAG | 0.175 E-score
59 | AGTTATAC | 0.329 E-score
60 | AAATAGCT | 0.379 E-score
61 | ACCTATTG | 0.182 E-score
62 | AACTATTG | 0.378 E-score
63 | GATTACTA | 0.2 E-score
64 | CCTAGGTA | 0.0506 E-score
65 | CATTAGCA | -0.0362 E-score
66 | CTAGTATA | 0.409 E-score

Row | Sequence | binding signal
67 | ATTAATAC | 0.353 E-score
68 | GACTAGTC | 0.224 E-score
69 | GCTGAAAA | -0.146 E-score
70 | AAACTATG | 0.195 E-score
71 | AATGACCG | -0.0639 E-score
72 | AACTTATA | 0.403 E-score
73 | GAAACTAA | 0.244 E-score
74 | AGCTGCCT | -0.125 E-score
75 | AGAATAAG | 0.105 E-score
76 | CACAAATA | 0.35 E-score
77 | AAGTTCAT | 0.147 E-score
78 | AAGTATAC | 0.251 E-score
79 | GTATAGAA | 0.329 E-score
80 | GAAATATA | 0.283 E-score
81 | ACAAGAAA | -0.0731 E-score
82 | ACTTTTAC | 0.224 E-score
83 | ATAGAAAA | 0.324 E-score
84 | ATACAAAT | 0.32 E-score
85 | CCAAACCA | -0.0489 E-score
86 | ACTAAATG | 0.277 E-score
